# According to PubChem BioAssay AID493098 (Sanford-Burnham Center for Chemical Genomics, 2011):
# Hit rate of the full screen: of about 340,000 compounds, about 1,700 (0.5%) were called active. Only a selection was taken, and actives are over-represented in it overall. Unmarked numbers belong to inactive results.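 How the source made its calls: active means compounds whose inhibition of the agonist-driven luminescence signal at 20 µM reaches about 50% (limit read from the data); inactive means the rest.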
# Biological target: C-C chemokine receptor type 6 (Homo sapiens) (UniProt P51684)
# Sequence (P51684 whole entry, looked up): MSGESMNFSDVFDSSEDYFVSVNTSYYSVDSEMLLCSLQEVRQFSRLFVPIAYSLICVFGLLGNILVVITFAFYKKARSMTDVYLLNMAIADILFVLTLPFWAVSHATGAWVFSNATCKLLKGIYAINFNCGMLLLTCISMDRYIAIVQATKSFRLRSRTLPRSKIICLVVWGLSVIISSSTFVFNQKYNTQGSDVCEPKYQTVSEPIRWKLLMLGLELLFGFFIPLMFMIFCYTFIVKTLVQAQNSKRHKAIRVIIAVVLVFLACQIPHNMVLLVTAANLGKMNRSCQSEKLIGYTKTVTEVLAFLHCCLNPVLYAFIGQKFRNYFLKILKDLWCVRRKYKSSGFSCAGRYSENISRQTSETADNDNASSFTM
# Assay: CCR6 receptor antagonists, primary screen, cell-based, CHO-K1, luminescence, beta-arrestin, uHTS (AID 493098);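 further: cells stimulated with CCL20 at 14 nM final; plate controls were DMSO with CCL20 for no effect and DMSO without agonist for full effect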
# Conditions: CHO-K1 CCR6 PathHunter beta-arrestin, CCL20-stimulated, at 20 µM, hits give high values
row,Structure (SMILES),inhibition
1,COc1cc2c(-c3ccc4c(c3)OCO4)c(-c3ccsc3)oc(=O)c2cc1OC,21%
2,CN(C)/C=C(/C(=O)c1ccc(Cl)c(Cl)c1)c1nnnn1-c1ccccc1,3.92%
3,Cc1nc(SCC(=O)NC2CCCCC2C)c(C#N)c(C)c1C (configuration not stated),13%
4,CCOc1ccc(NC(=O)c2nc(SCC)ncc2Cl)cc1,3.21%
5,COc1ccc(CNc2nccs2)cc1,19.1%
6,O=C(NNC(=O)c1cnccc1C(F)(F)F)c1ccc(Cl)cc1,-1.91%
7,Cc1csc(SCC(=O)N(c2ccccc2)C(C)C)n1,13.7%
8,CCOc1ccccc1NC(=O)COc1ccc(S(=O)(=O)N2CCCC2)cc1,17.1%
9,Cc1ccc2c(C)c(C(=O)N3CCC(N4CCC(C(=O)NC5CC5)CC4)CC3)oc2c1,1.71%
10,Oc1ccc2ccccc2c1N=Nc1nccs1,94.3% (active)
11,COCCn1c(SCC(=O)Nc2nc(C)cs2)nnc1C(C)C,-5.85%
12,O=C1C=C(NS(=O)(=O)c2ccccc2)C(=O)c2ccccc21,29.7%
13,CCN(CC)C(=O)c1nc[nH]c1C(=O)N(C)Cc1ccccc1,9.33%
14,COc1ccc(OC)c(CCNC(=O)c2nn(C)c3c2CS(=O)(=O)c2ccccc2-3)c1,9.14%
15,CC1=C/C(=N\OS(=O)(=O)c2ccccc2)C=CC1=O,80.3% (active)
16,O=C1Nc2ccc([N+](=O)[O-])cc2C1=Nc1cccc(CO)c1,57.4% (active)
17,O=C1C(Cl)=C(Oc2ccccc2)C(=O)c2ccccc21,117% (active)
18,CCc1ccc(N(C(=O)c2csnn2)C(C(=O)NC2CCCCC2)c2cccnc2)cc1 (configuration not stated),18.2%
19,Cc1cc2oc(=O)cc(CN(C)Cc3ccc(OC(F)F)cc3)c2cc1Cl,21.5%
20,O=C1c2cccnc2C(Nc2ccc(S(=O)(=O)N3CCCCCC3)cc2)N1Cc1ccccc1 (configuration not stated),5.72%
21,Cc1c(S(=O)(=O)N2CC(C)CC(C)C2)c(=O)n(C)c(=O)n1C (configuration not stated),-1.65%
22,COc1ccc(C(=O)NC(=S)NNC(=O)CCc2ccccc2)cc1,63.5% (active)
23,CC(=O)c1ccc(N=C2SCCCN2C(=O)C2CCCCC2)cc1,12.7%
24,Cc1ccc(Br)c(NS(=O)(=O)c2cccc(C(=O)N3CCNC(=O)C3)c2)c1,-11%
25,Cc1ccc(OS(=O)Nc2cccc3nccnc23)cc1 (configuration not stated),55.4% (active)
26,CCOc1ccc2[nH]c3nc(SCC(=O)NC4CCCC4)nnc3c2c1,15.4%
27,COC(=O)c1cccc(C(=O)N2CCC(CCC(=O)NCc3ccc(F)cc3)CC2)c1,7.16%
